Activation data for 40 compounds are collected here from PubChem BioAssay (NCATS).

Several values for one entry are separate records, joined by “and”; a condition that tells them apart may be missing. Equal entries are not always repeated. Records with an inconclusive call do not appear. A number with no mark means an inactive call. Calls come from the whole dose curve; as a rule, active = well fitted curve in the direction sought with a large enough effect in the signal ratio, with a control signal flat; inconclusive = small, poorly fitted or top-dose-only effect, or a change in a side signal; inactive = no such curve, though single readings can be large or run the other way; the % refers to the signal ratio.

Glucocorticoid receptor (Homo sapiens), sequence (P04150 whole entry, looked up): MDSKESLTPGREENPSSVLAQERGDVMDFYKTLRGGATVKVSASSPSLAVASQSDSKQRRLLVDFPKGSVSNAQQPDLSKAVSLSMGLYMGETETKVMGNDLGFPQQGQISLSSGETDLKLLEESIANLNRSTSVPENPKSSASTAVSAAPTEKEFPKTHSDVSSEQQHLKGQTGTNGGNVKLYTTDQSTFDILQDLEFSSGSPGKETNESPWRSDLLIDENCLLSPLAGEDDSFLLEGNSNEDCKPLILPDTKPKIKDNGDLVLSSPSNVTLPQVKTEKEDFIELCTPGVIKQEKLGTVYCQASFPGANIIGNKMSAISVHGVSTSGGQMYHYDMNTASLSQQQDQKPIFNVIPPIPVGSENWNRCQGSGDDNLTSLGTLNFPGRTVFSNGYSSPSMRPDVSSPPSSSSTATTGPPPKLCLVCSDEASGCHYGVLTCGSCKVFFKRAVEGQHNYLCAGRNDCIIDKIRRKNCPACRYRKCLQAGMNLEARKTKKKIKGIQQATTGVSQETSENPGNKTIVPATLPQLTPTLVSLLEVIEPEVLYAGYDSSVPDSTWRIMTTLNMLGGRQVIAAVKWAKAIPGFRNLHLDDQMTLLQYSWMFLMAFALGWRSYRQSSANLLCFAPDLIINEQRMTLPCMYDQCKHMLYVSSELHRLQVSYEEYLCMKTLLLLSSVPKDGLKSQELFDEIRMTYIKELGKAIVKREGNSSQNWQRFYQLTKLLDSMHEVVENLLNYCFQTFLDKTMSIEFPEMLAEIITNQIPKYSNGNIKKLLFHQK

This assay has as its target Glucocorticoid receptor (Homo sapiens) (UniProt P04150). Description: qHTS assay for small molecule agonists of glucocorticoid receptor signaling (AID 588532). The conditions noted are these: HeLa MMTV-bla, beta-lactamase ratio, agonist, 18 h; active compounds read high; percent of dexamethasone control, DMSO zero. From the text: NIH Chemical Genomics Center [NCGC] U.S. Environmental Protection Agency [EPA] National Institutes of Environmental Health Sciences [NIEHS] National Toxicology Program [NTP] NCGC Assay Overview The Glucocorticoid receptor (GR), a nuclear receptor subfamily member and its natural ligands includes […] etc. The GR is a validated drug target for inflammation. GR ligands such as dexamethasone are clinically available as anti-inflammatory drugs. Glucocorticoids implicate role in carbohydrate, protein and lipid metabolisms and programmed cell death. They are also a component of many chemotherapy regimens for the treatment of leukemias, lymphomas, and myelomas because of their role in the induction of apoptosis.
NCGC Assay Protocol Summary Using a beta-lactamase reporter-gene under control of glucocorticoid response element (GRE), a cell-based assay [CellSensor MMTV-bla HeLa cell line assay developed by Invitrogen] was used to measure GR ligands signaling. CellSensor MMTV-bla HeLa cells were used with assay medium containing 1% charcoal/dextran treated FBS, 0.1 mM NEAA, 1 mM sodium pyruvate and 25mM HEPES. The assay was performed in clear bottom black Greiner 1536-well plates. Dexamethasone and Mifepristine were used in the screen as agonist and antagonist positive controls respectively. Library compounds were measured for their ability to stimulate the reporter gene activity. Compounds were screened in a titration series in 1536-well format. The fluorescence intensity (405 nm excitation, 460/530 nm emission) was measured using an EnVision plate reader. Data was normalized relative to Dexamethasone control (0.1 uM, 100%), and DMSO only wells (basal, 0%). Concentration-response titration points for each compound were fitted to the Hill equation yielding concentrations of half-maximal stimulation (EC50) and maximal response (efficacy) values. qHTS protocol for GR beta-lactamase assay in agonist mode [Step] [Parameter] [Value] [Description] 1. Reagent; 6 uL; 1500 cells/well 2. Incubation; 37 C for 3-5 hrs 3. Compounds; 23 nL; 0.59 nM to 92 uM 4. Controls (Dexamethasone); 23 nL, - One column with dose response, start 4.6uM, 1:3 dilutions in duplicates - Final concentrations of 0.1 uM and 2 nM in two columns 5. Incubation; 37 C for 18 hrs 6. Detection reagent; 1 uL of CCF4-dye 7. Incubation; RT for 2 hrs 8. Detection; Fluorescence; Envision plate reader
Consider `CCc1ccc(C(c2ccc(CC)cc2)C(Cl)Cl)cc1`, for which the activation is 1.14%.

For the compound `CN(C)c1ccc(Cc2ccc(N(C)C)cc2)cc1`, the activation is 7.64% and -3.57%.

As to `O=C1OC(=O)c2ccccc21`, the activation was 8.87%.

Turning to `C=C(C#N)C(=O)OCC`, the activation is -0.945%.

On to `OC1CCCCC1`, for which the activation was -3.35%.

As to `c1ccc2c(c1)ccc1ccccc12`, the activation is 3.65% and 10.6%.

Consider `Cc1c(N)cccc1Cl`, for which the activation is -4.07%.

`COc1ccc(C)cc1N`: the activation was 9.32%.

Turning to `CC(C)S`, the activation is 2.41%.

Take `CCN(CC)c1ccc(N)cc1`: the activation is 8.72%.

On to `O=[N+]([O-])c1cccc(I)c1`, for which the activation was -12.6%.

With `CC(=O)Nc1cccc(C)c1`, the activation is -1.44%.

`CCCCC(CC)COCCCN` (stereo not given): the activation is -4.42%.

For `c1ccc(CSCc2ccccc2)cc1`, the activation is -4.65%.

With `Brc1cc(Oc2cc(Br)c(Br)c(Br)c2Br)c(Br)c(Br)c1Br`, the activation was -9.25% and -1.53%.

For the compound `c1c[nH]cn1`, the activation is -7.19%.

On to `Cc1ccc(S(N)(=O)=O)cc1`, for which the activation is 1.06% and -7.61%.

For the compound `Cc1ccc(N)cc1[N+](=O)[O-]`, the activation is 0.881%.

For `C=CC(=O)OCCCCCCOC(=O)C=C`, the activation is -0.42% and -1.5%.

With `O=CC(=O)c1ccccc1`, the activation was -5.46%.

Turning to `CC(=O)OC1CC(C)OC(C)O1` (stereo not given), the activation was 0.225% and -13.7%.

In the case of `CCCCC(CC)COP(=O)(OCC(CC)CCCC)OCC(CC)CCCC` (stereo not given), the activation was -3.34%.

Consider `CC(=O)c1ccc(Cl)c(Cl)c1Cl`, for which the activation is 1.81%.

Regarding `C[C@@H]1CC2(OC(O)[C@]3(C)O[C@H]23)O[C@H]2C[C@@]3(C)[C@@H]4CC[C@H]5C(C)(C)C(O[C@@H]6OC[C@@H](O)[C@H](O)[C@H]6O)CC[C@@]56C[C@@]46CC[C@]3(C)[C@@H]12` (stereo not given in full), the activation is 1.76%.

For `CN(C)c1ccc(C(=N)c2ccc(N(C)C)cc2)cc1`, the activation is 2.53%.

`Oc1c(Cl)cc(Cl)c(Cl)c1Cl`: the activation is 5.94%.

Turning to `CC(C)COC(=O)COc1cc(Cl)c(Cl)cc1Cl`, the activation is -3.56%.

For the compound `c1ccc2ncccc2c1`, the activation is -12.1%.

With `O=C=Nc1ccc(Cl)c(Cl)c1`, the activation was 5.86%.

Consider `Nc1ccc(N=Nc2ccccc2)c(N)c1`, for which the activation was -4.54%.

As for `OCC(CO)(CBr)CBr`, the activation was -3.06%.

`Cc1ccc(O)c(N)c1`: the activation is 4.97%.

For `CC(/C=C/C=C(C)/C=C/C(=O)O)=C\C=C\C=C(C)\C=C\C=C(C)\C=C\C(=O)O`, the activation was 1.99%.

For `CC(CCC(=O)O)(c1ccc(O)cc1)c1ccc(O)cc1`, the activation is 3.51% and -3.34%.

With `CCC(Cl)CC(Cl)C(Cl)C(Cl)C(Cl)C(C)Cl` (stereo not given), the activation was 4.73%.

With `Brc1ccc(-c2ccccc2)cc1`, the activation is -2.59%.

Take `Cc1c(C(=O)O)c(O)cc2c1C(=O)c1c(O)c([C@H]3O[C@H](CO)[C@@H](O)[C@H](O)[C@H]3O)c(O)c(O)c1C2=O`: the activation is -7.96%.

In the case of `O=C(OCC1CO1)C1CCCCC1C(=O)OCC1CO1` (stereo not given), the activation was 2.8%.

For the compound `Cc1cc(=O)oc2cc(O)cc(O)c12`, the activation is 9.06%.

Take `c1cc2c3c(c1)ccc1cccc(c13)C2`: the activation is -6.79%.
